Rows were chosen to be rich in hits. Some 4.5% of all compounds tested hit in one or more screens of this group.
Gli-Sufu antag: blocks Gli-Sufu signaling in a luciferase reporter | Sufu-KO-LIGHT fibroblasts, Gli luciferase reporter luminescence | 340,000 tested, 0.74% active | inhibition, % at 5 µM | AID 588413;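 active = inhibition above about 55%, limit read from the data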;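 also: 0% = DMSO-treated cells and 100% = wells with medium but no cells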
Jurkat NFkB inh: inhibitors of the PMA/ionomycin-induced NF-kB reporter in Jurkat cells; inhibition, % at 4 µM; 330,000 tested, 0.53% active; PMA/ionomycin-induced NF-kB luciferase reporter, luminescence; AID 435003; in the data active = inhibition above about 50%
Mdm2 MdmX PPI: inhibitors of human Mdm2/MdmX interaction. SaOS-2 split-luciferase Mdm2/MdmX complementation, luminescence. AID 485346. O15151+Q00987. inhibition, % at 8 µM. 330,000 tested, 3% active;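 active = inhibition of at least 50% at 8 µM in the primary screen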
Target sequence (O15151 whole entry, looked up): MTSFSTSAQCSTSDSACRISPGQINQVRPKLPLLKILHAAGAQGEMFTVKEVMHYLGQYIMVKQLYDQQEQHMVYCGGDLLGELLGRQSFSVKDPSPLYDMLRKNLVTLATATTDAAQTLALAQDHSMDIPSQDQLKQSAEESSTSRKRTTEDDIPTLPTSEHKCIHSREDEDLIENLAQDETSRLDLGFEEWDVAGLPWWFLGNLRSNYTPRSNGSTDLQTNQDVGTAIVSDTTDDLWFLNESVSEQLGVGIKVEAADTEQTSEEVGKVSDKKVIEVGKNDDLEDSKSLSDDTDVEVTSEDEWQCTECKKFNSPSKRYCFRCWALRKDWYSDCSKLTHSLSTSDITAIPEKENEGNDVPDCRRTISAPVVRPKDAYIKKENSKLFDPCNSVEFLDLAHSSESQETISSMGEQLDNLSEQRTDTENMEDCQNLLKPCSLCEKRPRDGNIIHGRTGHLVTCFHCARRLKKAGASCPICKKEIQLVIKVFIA
Target sequence (Q00987 whole entry, looked up): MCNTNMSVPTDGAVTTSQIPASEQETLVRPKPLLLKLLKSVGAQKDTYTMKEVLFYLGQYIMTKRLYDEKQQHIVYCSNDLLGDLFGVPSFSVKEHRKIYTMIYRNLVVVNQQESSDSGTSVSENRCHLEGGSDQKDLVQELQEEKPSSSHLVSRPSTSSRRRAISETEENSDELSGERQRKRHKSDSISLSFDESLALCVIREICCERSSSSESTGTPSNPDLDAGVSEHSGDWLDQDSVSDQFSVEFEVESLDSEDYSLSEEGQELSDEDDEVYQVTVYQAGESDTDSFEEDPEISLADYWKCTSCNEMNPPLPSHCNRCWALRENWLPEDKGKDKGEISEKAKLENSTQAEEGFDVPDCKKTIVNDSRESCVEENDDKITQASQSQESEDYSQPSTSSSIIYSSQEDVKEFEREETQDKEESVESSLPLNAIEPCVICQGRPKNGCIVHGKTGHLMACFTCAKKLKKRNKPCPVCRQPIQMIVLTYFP
Beta cell apopt: blocks beta cell apoptosis. INS-1E cytokine-induced death, ATP luminescence, 48 h; percent of positive-control rescue, neutral wells zero. protection from apoptosis, % (concentration not given with the values). 300,000 tested, 0.8% active. AID 435005;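 active = Every replicate reaches about 75%, or at least half do and their mean reaches it too, limit read from the data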;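 also: 0% = cytokine-treated negative control wells and 100% = positive control rescue; higher means more ATP so stronger rescue from cytokine killing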
CSC inhib: cancer stem cell inhibition; inhibition, % at 7.5 µM; AID 2717; cancer stem cell-like cells viability, luminescence; 300,000 tested, 1.1% active; in the data active = inhibition above about 75%; tested in HMLE shEcad cells
697 NFkB inh: lowers PMA/ionomycin-induced NF-kB signal in 697 B cells; 697 B-cell NF-kB luciferase reporter, 16 h; inhibition, % at 4 µM; 330,000 tested, 0.33% active; AID 435022; in the data active = inhibition above about 35%
Mdm2 MdmX conf: confirmation of human Mdm2/MdmX interaction inhibitors; shares compounds with Mdm2 MdmX PPI; AID 489028; inhibition, % at 8 µM; Mdm2-MdmX binding, luminescent assay; 10,000 tested, 55% active; in the data active = inhibition above about 40%
Full FLuc ctr: inhibits full-length luciferase, flagging false Mdm2/MdmX hits; shares compounds with Mdm2 MdmX PPI; SaOS-2 full-length luciferase counterscreen, luminescence; inhibition, % at 8 µM; 6,200 tested, 77% active;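 active = mean inhibition at 8 µM reaching about 37%, which flags the compound as non-specific, limit read from the data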;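 also: p53-null SaOS-2 cells with luciferase driven by a doxycycline-inducible promoter; compound on cells about two nights before reading with doxycycline added after day one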
Starred values were filed as active, the others as inactive; nt = not tested or not shown.

SMILES | Gli-Sufu antag | Jurkat NFkB inh | Mdm2 MdmX PPI | Beta cell apopt | CSC inhib | 697 NFkB inh | Mdm2 MdmX conf | others
Cc1n[nH]c(C)c1CCNC(=O)C1CCC(=O)N(CCc2cccc(F)c2)C1 (stereo not drawn) | -26 | -4 | 6 | -1 | 18 | -2 | nt
COCC(=O)N1CCC(Oc2ccc(C(=O)N3CCSCC3)cc2)CC1 | 1 | -1 | 4 | -2 | 4 | 17 | nt
Cc1[nH]c2ccccc2c1C(=O)C(=O)NC1CC(=O)N(c2ccc(F)cc2)C1 (stereo not drawn) | -3 | 10 | 19 | -8 | 8 | 7 | nt
CC1CCN(C2=NC(=O)/C(=C/c3ccccc3F)S2)CC1 | 12 | -3 | 44 | -4 | -9 | -69 | nt
CCn1c2ccccc2c2cc(NC(=O)CSc3nnc(-c4cccc(Cl)c4)o3)ccc21 | 12 | 26 | 52* | 3 | 8 | 35 | 31
CC(C)N(C)Cc1nnnn1CC(=O)N(C)Cc1ccc(F)cc1 | 3 | 0 | 14 | nt | 6 | 6 | nt
CC1CCc2nc(N)c(C#N)c(-c3cccnc3)c2C1 (stereo not drawn) | -12 | 32 | 84* | -17 | 13 | -7 | 79* | Full FLuc ctr=21
c1ccc(CNC2CC3CCC2C3)cc1 (stereo not drawn) | 9 | nt | nt | nt | nt | nt | nt
Cc1ccc(OCc2cc(C(=O)NC3CCc4ccccc43)no2)cn1 (stereo not drawn) | 28 | 16 | 25 | 16 | -9 | -11 | nt
N#C/C(=C\C=C\c1ccccc1[N+](=O)[O-])C(=O)NC1CCCCC1 | -3 | 28 | 99* | -15 | 82* | -137 | 61* | Full FLuc ctr=54*
CCCCn1c(SCC(=O)Nc2nccs2)nc2ccccc2c1=O | 11 | -1 | 65* | 1 | -13 | 1 | 4
CC(CN1C(C)CCCC1C)OC(=O)c1ccc(F)cc1 (stereo not drawn) | nt | 14 | -15 | -3 | -16 | -3 | nt
N#Cc1c2ccc(O)cc2n2ccccc12 | -19 | -10 | 76* | 5 | 4 | -16 | 73* | Full FLuc ctr=35
O=C(NN=Cc1ccccc1)C(Oc1ccccc1)c1ccccc1 (stereo not drawn) | 3 | nt | nt | nt | nt | nt | nt
Cc1noc(C)c1COc1ccc(C(=O)O)cc1 | 5 | 14 | -17 | 1 | -16 | 5 | nt
COc1ccc2c(c1OC)C(=O)N1c3ccccc3C(=O)N(c3ccccc3F)C21 (stereo not drawn) | -16 | 45 | 66* | 1 | 12 | -4 | 60* | Full FLuc ctr=76*
CCOC(=O)c1nc(NNC(=O)c2ccc([N+](=O)[O-])cc2)sc1C | 8 | -8 | 58* | 103* | 65 | 8 | 46* | Full FLuc ctr=27
C[n+]1ccc(/C=C/c2ccc(Br)cc2)cc1 | 16 | -4 | 16 | 3 | nt | 14 | nt
COc1ccc(/C=N/NC(N)=S)cc1OC(=O)c1cccc2ccccc12 | 23 | 11 | 61* | 17 | 13 | -8 | 29
COc1ccc(-c2ccc3c(=O)cc(-c4ccsc4)oc3c2)cn1 | -6 | -16 | 79* | -1 | 11 | -14 | 1
COc1ccc(C(=O)O/N=C(\N)c2ccccc2Cl)cc1OC | -8 | -20 | 86* | 11 | -5 | -47 | 44* | Full FLuc ctr=112*
CCOC(=O)c1sc(N(Cc2ccccc2)C(=O)CCl)nc1C | 16 | -7 | 65* | 0 | 9 | 7 | 11
COCc1c(C(=O)NC(C)c2ccc(S(N)(=O)=O)cc2)oc2ccccc12 (stereo not drawn) | 3 | 5 | -4 | 8 | -3 | 1 | nt
CC(=O)Nc1ccc(-c2ccc3nnc(C)n3n2)cc1 | 31 | 0 | 3 | -6 | -24 | -7 | nt
CC1(CCc2ccccc2)NC(=O)NC1=O (stereo not drawn) | 5 | nt | nt | nt | nt | nt | nt
SMILES | Gli-Sufu antag | Jurkat NFkB inh | Mdm2 MdmX PPI | Beta cell apopt | CSC inhib | 697 NFkB inh | Mdm2 MdmX conf | others
CC1(C)CC[C@]2(C(=O)O)CC[C@]3(C)C(=CC[C@@H]4[C@@]5(C)CC[C@H](O[C@@H]6O[C@H](C(=O)O)[C@@H](O)[C@H](O[C@@H]7OC[C@H](O)[C@H](O)[C@H]7O)[C@H]6O)C(C)(C)[C@@H]5CC[C@]43C)[C@@H]2C1 | 7 | -12 | 79* | 109* | 99* | 3 | 34 | Full FLuc ctr=44*
C#CCOCCOCCOCCNc1nc(N2CCN(C(=O)[C@H](CCCCN)n3cc(CN)nn3)CC2)nc(N2CCN(C(=O)[C@H](CC(N)=O)n3cc(C(N)[C@H](C)CC)nn3)CC2)n1 (stereo partly drawn) | -4 | 3 | -6 | -13 | nt | 3 | nt
O=C(COC(=O)Cc1ccsc1)Nc1cccc(F)c1 | -4 | -5 | 11 | 0 | nt | 16 | nt
Cc1ccc(-c2cc(C(F)F)n3ncc(C(=O)Nc4ccc(S(=O)(=O)Nc5ccccc5C)cc4)c3n2)cc1 | 12 | 8 | 54* | -2 | 11 | -20 | 23
Cc1cc(Br)ccc1NC(=O)CNC(=O)Cn1ncc(Cl)c(Cl)c1=O | -10 | 28 | 97* | -59 | 83* | -26 | 99* | Full FLuc ctr=48*
O=C(O)c1cc2c(s1)-c1ccccc1CC2 | 2 | -5 | 15 | -3 | 2 | 13 | nt
CC(C)(C)NC(=O)C(=O)NNC(=O)c1ccccc1 | 12 | 0 | -7 | -6 | -10 | 2 | nt
Cc1ccc(NC(=O)CCl)cc1S(=O)(=O)N1CCCCCC1 | 18 | 24 | 97* | 12 | 71 | 20 | 26
CC1CCCCN1C(=O)c1ccc(C(=O)c2ccccc2)cc1 (stereo not drawn) | -13 | -17 | -14 | 6 | 7 | -25 | nt
Oc1[nH]c2ccc(Br)cc2c1N=NC(=S)NCC1CCCO1 (stereo not drawn) | 0 | 3 | 68* | 17 | 42 | 23 | 53* | Full FLuc ctr=48*
CC1=NOC(=O)/C1=C\c1ccc(-c2cccc(Cl)c2)o1 | -12 | 21 | 96* | -13 | 63 | 21 | 15
COc1cc(C(=O)Nc2ccc(Cl)c([N+](=O)[O-])c2)cc(OC)c1OC | 20 | -10 | 57* | 8 | -7 | -3 | 5
COc1cc(NC(=O)c2ccccc2)c(OC)cc1NC(=O)CSc1[nH]c(=O)cc(C)c1C#N | -32 | 23 | 84* | 4 | 42 | 0 | 34
C/C=C1\COC(C(=O)NCc2ccccc2)(C(F)(F)F)C=C1C=C1CCCCC1 (stereo not drawn) | 29 | 12 | 21 | 0 | 1 | -1 | nt
CC1CCCN(C(=O)c2cccc(S(=O)(=O)N3CCCC3)c2)C1 (stereo not drawn) | 1 | -7 | -29 | 0 | 5 | -9 | nt
